Laboratory results reported in PubChem BioAssay.
Active and inactive are the calls of the source. Unless noted, the rule behind the calls is not given here.

Columns and labels:
[1] = tested on: Wnt5a (protein binding on small-molecule microarray); assay: small molecules binding Wnt5a protein – biophysical, small-molecule microarray, 635/667 nm fluorescence, primary screen (AID 1142); conditions: 635 nm fluorescence, higher = more signal;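 note: fluorescence read at 667 nm with signal to noise per printed feature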
[2] = ATP-based viability of Huh7 replicon cells – cell-based, CellTiter-Glo luminescence, basal, 48 h, cytotoxicity control for HCV replication inhibitor project, primary screen (AID 1143); conditions: higher = more signal, called active from +8 up or from −8 down;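 note: Huh7 hepatoma cells carrying a hepatitis C replication reporter with no stimulus; test concentration not given here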
[3] = Pseudomonas biofilm growth suppression – PAO1 strain, BacTiter-Glo luminescence, LB-PBS, primary screen (AID 1144); conditions: P. aeruginosa PAO1 biofilm, 12 h, higher = more signal
[4] = basal CRE-LacZ reporter activity in PC12 – cell-based, unstimulated, primary screen (AID 1145); conditions: no forskolin, luminescence, 4.5 h, higher = more signal, called active from +8 up or from −8 down
[5] = forskolin-driven CRE-LacZ activity in PC12 – cell-based, CRE-LacZ reporter, forskolin-stimulated, primary screen (AID 1146); conditions: luminescence, 4.5 h, higher = more signal, called active from +8 up or from −8 down;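 note: PC12 cells with 6xCRE LacZ reporter stimulated by forskolin 10 µM; beta-galactosidase reporter signal reflecting CREB driven transcription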
[6] = molecular target: Streptavidin (Streptomyces avidinii) (UniProt P22629); assay: compounds binding control protein streptavidin – biophysical, small-molecule microarray, 635/667 nm fluorescence, artefact control for SMM compound annotation, primary screen (AID 1147); conditions: higher = more signal;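 note: signal reflects streptavidin binding to arrayed compounds as a control protein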
[7] = probe aInhba binding on compound microarray – biochemical, small-molecule microarray, 635/667 nm fluorescence, primary screen (AID 1148); conditions: higher = more signal;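 note: score merges 667nm spot fluorescence with signal-to-noise for antibody binding to printed compounds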
Torsin-1A (Homo sapiens) [8] = molecular target: Torsin-1A (Homo sapiens) (UniProt O14656); assay: TOR1A wild-type binding on microarray – cell lysate, small-molecule microarray, lysate, 635/667 nm, primary screen (AID 1149); conditions: COS7 hTOR1A-WT lysate, 635 nm fluorescence, higher = more signal
Torsin-1A (Homo sapiens) [9] = molecular target: Torsin-1A (Homo sapiens) (UniProt O14656); assay: torsin A mutant lysate binding on microarrays – cell lysate, small-molecule microarray, COS7 lysate, 635/667 nm fluorescence, primary screen (AID 1150); conditions: COS7 hTOR1A mutant lysate, 635 nm fluorescence, higher = more signal;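 note: score pools 667 nm emission and signal to noise measuring lysate protein binding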
[10] = tested on: Sonic hedgehog protein (Shh); assay: Sonic hedgehog microarray binding compounds – biochemical, small-molecule microarray, 635/667 nm fluorescence, primary screen (AID 1151); conditions: 635 nm fluorescence, higher = more signal;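 note: Shh protein binding to compounds spotted on small-molecule microarray slides; score combines spot fluorescence intensity with signal-to-noise across triplicate slides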
[11] = optical density shifts of acrAB sulA E. coli – strain DRC41, OD650, 48 h, E. coli filamentation inducer project, primary screen (AID 1152); conditions: higher = more signal, called active from +8 up or from −8 down;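 note: E. coli MC1000 strain DRC41 lacking acrAB efflux pump and sulA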
[12] = probe aLefty1 binding on compound microarray – biochemical, small-molecule microarray, 635/667 nm fluorescence, primary screen (AID 1153); conditions: higher = more signal;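 note: score merges spot fluorescence with signal-to-noise ratio from the scanned slide images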
[13] = plasmodial surface anion channel blockers, osmotic lysis – cell-based, P. falciparum Indochina, OD700, 1 h, primary screen (AID 1154); conditions: P. falciparum Indochina infected RBC osmotic lysis, higher = more signal, called active from +8 up or from −8 down
[14] = plasmodial surface anion channel blockers, osmotic lysis – cell-based, P. falciparum Indochina, OD700, 2 h, primary screen (AID 1155);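 note: lysis reports solute entry through the parasite surface anion channel PSAC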; conditions: P. falciparum Indochina infected erythrocytes, higher = more signal, called active from +8 up or from −8 down
[15] = changes in parasitized red cell lysis, either direction – P. falciparum Indochina, OD700, 3 h, PSAC antagonist project, primary screen (AID 1156); conditions: P. falciparum-infected erythrocytes, osmotic lysis, higher = more signal, called active from +8 up or from −8 down
[16] = plasmodial surface anion channel blockers, osmotic lysis – cell-based, P. falciparum Indochina, OD700, 18 h, primary screen (AID 1157); conditions: P. falciparum Indochina infected erythrocytes, osmotic lysis OD700, 18 h; higher = more signal, called active from +8 up or from −8 down
[17] = S6 kinase pathway phospho-S6 level changes – cell-based, A549, cytoblot, luminescence, serum-stimulated, primary screen (AID 1158); conditions: 5 h, higher = more signal;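 note: serum-stimulated A549 lung adenocarcinoma cells; signal is phosphorylated S6 detected by cytoblot immunostaining with HRP secondary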
[18] = molecular target: NADPH oxidase 2 (Homo sapiens) (UniProt P04839); assay: compounds shifting NOX2 Amplex Red fluorescence – cell-based, HEK293-NOX2, PMA-stimulated, NOX inhibitor project, primary screen (AID 1159); conditions: 45 min, higher = more signal, called active from +8 up or from −8 down; note: test concentration not given here
[19] = molecular target: NADPH oxidase 4 (Homo sapiens) (UniProt Q9NPH5); assay: compounds shifting NOX4 Amplex Red fluorescence – cell-based, HEK293-NOX4, tetracycline-induced, NOX inhibitor project, primary screen (AID 1160); conditions: HEK293-NOX4, Amplex Red H2O2 fluorescence, 45 min; higher = more signal, called active from +8 up or from −8 down
[20] = molecular target: NADPH oxidase 5 (Homo sapiens) (UniProt Q96PH1); assay: compounds shifting NOX5 Amplex Red fluorescence – cell-based, HEK293-NOX5, NOX inhibitor project, primary screen (AID 1161); conditions: HEK293-NOX5, ionomycin, 45 min, higher = more signal
Chain of NADPH oxidase 5 (Homo sapiens) (Q96PH1 whole entry, looked up): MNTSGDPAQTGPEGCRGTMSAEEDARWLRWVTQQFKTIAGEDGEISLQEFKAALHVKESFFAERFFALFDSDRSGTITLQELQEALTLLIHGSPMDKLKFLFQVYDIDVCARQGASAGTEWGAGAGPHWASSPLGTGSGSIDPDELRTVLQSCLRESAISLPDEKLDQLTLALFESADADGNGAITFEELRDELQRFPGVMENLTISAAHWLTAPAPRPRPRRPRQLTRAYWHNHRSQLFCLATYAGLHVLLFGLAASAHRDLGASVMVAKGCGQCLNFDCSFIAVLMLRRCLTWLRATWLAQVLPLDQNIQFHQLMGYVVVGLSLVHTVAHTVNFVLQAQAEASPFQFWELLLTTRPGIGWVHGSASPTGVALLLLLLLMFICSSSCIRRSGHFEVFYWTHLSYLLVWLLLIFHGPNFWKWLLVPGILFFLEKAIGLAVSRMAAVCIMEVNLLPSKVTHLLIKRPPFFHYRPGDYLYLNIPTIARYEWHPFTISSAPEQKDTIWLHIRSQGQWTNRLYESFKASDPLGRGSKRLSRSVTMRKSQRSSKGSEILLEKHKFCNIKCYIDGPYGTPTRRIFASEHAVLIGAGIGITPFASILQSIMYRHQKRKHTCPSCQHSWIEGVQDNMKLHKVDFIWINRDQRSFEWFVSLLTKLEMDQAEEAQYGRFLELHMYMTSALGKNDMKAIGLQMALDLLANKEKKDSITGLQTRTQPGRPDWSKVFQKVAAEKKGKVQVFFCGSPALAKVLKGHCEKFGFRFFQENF

Chain of Streptavidin (Streptomyces avidinii) (P22629 whole entry, looked up): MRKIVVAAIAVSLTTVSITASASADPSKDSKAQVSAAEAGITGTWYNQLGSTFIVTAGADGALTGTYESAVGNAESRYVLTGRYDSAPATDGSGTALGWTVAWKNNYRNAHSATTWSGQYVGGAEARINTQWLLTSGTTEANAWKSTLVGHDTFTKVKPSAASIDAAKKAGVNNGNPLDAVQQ
Chain of NADPH oxidase 2 (Homo sapiens) (P04839 whole entry, looked up): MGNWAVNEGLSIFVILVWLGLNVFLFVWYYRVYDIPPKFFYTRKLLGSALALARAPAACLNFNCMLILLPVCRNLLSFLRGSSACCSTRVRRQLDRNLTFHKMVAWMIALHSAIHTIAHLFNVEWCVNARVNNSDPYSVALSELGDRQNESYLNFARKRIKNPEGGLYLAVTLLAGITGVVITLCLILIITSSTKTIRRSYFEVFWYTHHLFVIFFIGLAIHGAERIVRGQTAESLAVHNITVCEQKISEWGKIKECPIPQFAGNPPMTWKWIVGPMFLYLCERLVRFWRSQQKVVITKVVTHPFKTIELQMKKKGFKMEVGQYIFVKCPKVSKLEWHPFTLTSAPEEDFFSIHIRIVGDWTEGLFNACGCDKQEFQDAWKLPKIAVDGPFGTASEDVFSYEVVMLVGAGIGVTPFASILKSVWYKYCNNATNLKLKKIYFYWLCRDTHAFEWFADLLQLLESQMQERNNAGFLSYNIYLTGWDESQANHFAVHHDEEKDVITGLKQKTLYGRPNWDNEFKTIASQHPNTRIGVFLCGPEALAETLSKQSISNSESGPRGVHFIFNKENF
Chain of NADPH oxidase 4 (Homo sapiens) (Q9NPH5 whole entry, looked up): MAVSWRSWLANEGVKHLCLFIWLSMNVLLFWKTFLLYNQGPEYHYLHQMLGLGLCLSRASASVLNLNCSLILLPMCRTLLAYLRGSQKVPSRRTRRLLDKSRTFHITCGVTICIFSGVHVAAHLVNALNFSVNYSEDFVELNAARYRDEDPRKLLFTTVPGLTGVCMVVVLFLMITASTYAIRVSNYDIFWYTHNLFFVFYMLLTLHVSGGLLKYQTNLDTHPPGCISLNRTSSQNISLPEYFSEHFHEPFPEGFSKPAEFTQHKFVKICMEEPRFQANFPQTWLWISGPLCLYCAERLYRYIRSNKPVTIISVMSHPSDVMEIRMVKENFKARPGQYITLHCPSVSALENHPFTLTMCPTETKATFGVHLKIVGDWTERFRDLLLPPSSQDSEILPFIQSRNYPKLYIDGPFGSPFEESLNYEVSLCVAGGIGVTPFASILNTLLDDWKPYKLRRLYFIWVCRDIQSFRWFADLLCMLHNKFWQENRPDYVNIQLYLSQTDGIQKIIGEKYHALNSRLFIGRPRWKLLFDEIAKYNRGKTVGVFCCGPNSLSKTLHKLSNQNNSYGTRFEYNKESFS
Chain of Torsin-1A (Homo sapiens) (O14656 whole entry, looked up): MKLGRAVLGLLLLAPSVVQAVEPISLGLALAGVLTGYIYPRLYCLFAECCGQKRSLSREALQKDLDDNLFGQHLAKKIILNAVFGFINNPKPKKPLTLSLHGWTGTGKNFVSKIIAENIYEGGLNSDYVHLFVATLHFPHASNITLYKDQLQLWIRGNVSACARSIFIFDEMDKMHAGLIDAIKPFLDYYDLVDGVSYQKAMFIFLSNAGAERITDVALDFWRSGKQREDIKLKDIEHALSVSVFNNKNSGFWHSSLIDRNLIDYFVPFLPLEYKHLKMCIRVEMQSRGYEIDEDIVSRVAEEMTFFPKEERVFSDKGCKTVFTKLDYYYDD

| Structure (SMILES) | composite z-score [1] | z-score [2] | z-score [3] | z-score [4] | z-score [5] | composite z-score [6] | composite z-score [7] | composite z-score (Torsin-1A (Homo sapiens) [8]) | composite z-score (Torsin-1A (Homo sapiens) [9]) | composite z-score [10] | z-score [11] | composite z-score [12] | z-score [13] | z-score [14] | z-score [15] | z-score [16] | z-score [17] | z-score [18] | z-score [19] | z-score [20] |
| --- | --- | --- | --- | --- | --- | --- | --- | --- | --- | --- | --- | --- | --- | --- | --- | --- | --- | --- | --- | --- |
| CC(C)[Si](C#Cc1ccc(Oc2ccccc2)cc1)(O[Si](C#Cc1ccc(Oc2ccccc2)cc1)(C(C)C)C(C)C)C(C)C | 0.253 | 0.479 (inactive) | -0.614 (inactive) | 0.6 (inactive) | -0.378 (inactive) | -0.286 | 0.0403 | 0.567 | 0.514 | 1.05 | 0.555 (inactive) | -0.103 | 2.62 (inactive) | 1.85 (inactive) | 0.226 (inactive) | 1.39 (inactive) | 0.335 | 1.49 (inactive) | 1.46 (inactive) | -1.34 |
| C=C(CCCC)/C(=C/C[C@H](OC(C)=O)c1ccccc1OCCO)c1cc(C(=O)OC)ccc1OC | 0.0205 | -3.83 (inactive) | 0.437 (inactive) | 13.3 (active) | -0.671 (inactive) | -0.24 | -0.157 | -0.266 | -0.174 | 0.199 | 1.02 (inactive) | -0.0046 | 15.1 (active) | 0.621 (inactive) | 2.54 (inactive) | -1.43 (inactive) | 0.708 | 0.254 (inactive) | 0.101 (inactive) | -1.92 |
| [N-]=[N+]=NCc1ccccc1C[C@]1(C(=O)N2CCCCC2)N=C(c2ccc(OCCCO)cc2)O[C@H]1c1ccccc1N=[N+]=[N-] | 0.0151 | -5.01 (inactive) | -0.799 (inactive) | -0.333 (inactive) | -1.69 (inactive) | 1.46 | 0.127 | 0.333 | 1.03 | -0.27 | -0.365 (inactive) | 0.286 | 30.8 (active) | 26.5 (active) | 3.55 (inactive) | 6.26 (inactive) | 1.9 | -2.45 (inactive) | 0.306 (inactive) | -2.97 |
| C=C(COC)/C(=C/C[C@@H](OC(=O)c1ccncc1)c1ccc(CO)o1)c1cc(C(=O)OC)ccc1OC | 1.08 | -0.158 (inactive) | -0.985 (inactive) | 0.904 (inactive) | 1.31 (inactive) | 0.207 | -0.0645 | 1.1 | 0.756 | 2.17 | 0.855 (inactive) | 0.062 | 3.87 (inactive) | 0.453 (inactive) | 1.57 (inactive) | 0.308 (inactive) | 0.934 | -0.631 (inactive) | -0.124 (inactive) | -0.495 |
| O=C1O[C@H](c2ccccc2)[C@H](c2ccccc2)N2[C@H]1[C@@H](C(=O)N1CCCCCCC1)[C@]1(C(=O)Nc3ccc(C#CCCO)cc31)[C@H]2c1ccccc1OCCO | 2.73 | -3.61 (inactive) | 0.999 (inactive) | -0.698 (inactive) | -1.19 (inactive) | 4.08 | 2.33 | 3.84 | 3.83 | 2.53 | 0.609 (inactive) | 2.89 | 1.54 (inactive) | 1.19 (inactive) | 2.13 (inactive) | 0.565 (inactive) | -0.319 | 1.31 (inactive) | 0.959 (inactive) | 1.67 |
| CC(C)=CCN[C@H](CO)c1ccccc1 | -0.249 | -3.85 (inactive) | -0.0678 (inactive) | -1.05 (inactive) | 0.0877 (inactive) | 0.0079 | 0.102 | -0.801 | 0.324 | 0.627 | -0.209 (inactive) | -0.114 | 0.128 (inactive) | -0.916 (inactive) | 0.198 (inactive) | -2.39 (inactive) | 0.983 | -0.763 (inactive) | -0.688 (inactive) | -1.61 |
| O=C1c2ccccc2[C@](Cc2ccccc2I)(C(=O)NCC(F)(F)F)[C@H](c2ccc(CO)cc2)N1Cc1ccccc1Cl | 0.0919 | -0.703 (inactive) | -1.28 (inactive) | 0.506 (inactive) | 0.779 (inactive) | 0.742 | 0.216 | -0.14 | 0.34 | 1.37 | 0.193 (inactive) | -0.105 | 4.4 (inactive) | 0.208 (inactive) | 1.84 (inactive) | 0.499 (inactive) | 0.312 | 2.69 (inactive) | 0.566 (inactive) | 1.05 |
